PubChem BioAssay
Activity calls are given as the source filed them.

Assay: small-molecule microarray binders of probe aXIP, primary screen, biochemical, NeuroSMM set, 635/667 nm fluorescence (AID 1119);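 also: probe is the protein aXip251-270 applied at 1 µg/mL to compound-printed slides; binding of probe to printed compounds measured as 667 nm fluorescence plus signal to noise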
Conditions: higher = more signal, called active from +8 up or from −8 down

Composite Z-score, inactive:
C=CCC(OC(C)=O)[C@@H]1[C@@H](N(Cc2cccc3ccccc23)C(=O)c2ccc(C)cc2)c2cc(OCCCO)ccc2N1C(=O)Cc1ccc2ccccc2c1 (some centres undefined) -0.758
COC(=O)C1(CC(C)C)C=C2C(=C(C)C(=O)C2C)CN1 (centres undefined) 1.64
COC(=O)[C@@]1(Cc2ccc(F)cc2)[C@H]2c3cc(C(=O)N4CCCC4)n(C[C@H](O)CO)c3C[C@H]2CN1C(=O)c1ccccc1 0.133
COC(=O)C(CC#Cc1ccc2c(c1)[C@]1(C(=O)N2)[C@H](C(=O)NC[C@H](O)c2ccccc2)[C@H]2C(=O)O[C@H](c3ccccc3)[C@H](c3ccccc3)N2[C@@H]1c1ccc(O)cc1)C(=O)OC 1.05
CC(C)c1ccc(NN2C(C(O)C3CCCCC3)C=CC3C(=O)N(c4ccccc4)C(=O)C32)cc1 (centres undefined) 0.637
CN(C)C(=O)[C@]1(CCS(=O)(=O)c2ccccc2)N=C(c2ccc(OCCCO)cc2)O[C@@H]1c1ccccc1CN=[N+]=[N-] 0.581
COc1ccc(C(=O)Nc2cccc(CN3C(=O)[C@]4(O[C@H](CC(=O)N(CCO)Cc5ccccc5)[C@@H]([Si](C)(C)c5ccc(OC)cc5)[C@@H]4C)c4ccccc43)c2)cc1 0.264
C=CCNC(=O)[C@@H]1[C@H]2C(=O)O[C@H](c3ccccc3)[C@H](c3ccccc3)N2[C@H](c2ccc(O)cc2)[C@@]12C(=O)N(C(=O)OCCOC)c1ccc(C#CCC(C(=O)OC)C(=O)OC)cc12 0.903
C=CCNC(=O)[C@H]1[C@@H]2C(=O)O[C@@H](c3ccccc3)[C@@H](c3ccccc3)N2[C@@H](c2ccc(OCCO)cc2)[C@]12C(=O)N(C(=O)OCCOC)c1ccc(C#CCNC(N)=O)cc12 -0.0518
COC(=O)[C@@]1(Cc2ccc(OC)cc2)[C@@H]2[C@@H](CC(=O)[C@H]2CC(=O)C(=O)N(C)C)CN1C(=O)c1ccccc1 0.289
CC(C)N1C(=O)[C@@]2(Cc3ccccc31)c1ccccc1C(=O)N(Cc1ccccc1C(F)(F)F)[C@H]2c1ccc(CO)cc1 0.795
COc1ccc(C#Cc2ccc3c(c2)[C@]2(C(=O)N3)[C@H](c3ccccc3OCCO)N3[C@H](c4ccccc4)[C@H](c4ccccc4)OC(=O)[C@H]3[C@@H]2C(=O)NC[C@H](O)c2ccccc2)cc1 -0.419
O=C1O[C@H](c2ccccc2)[C@H](c2ccccc2)N2[C@H]1[C@@H](C(=O)O)[C@]1(C(=O)Nc3ccccc31)[C@H]2c1ccc(OCCO)cc1 -0.617
Cc1ccc(S[C@]2(C(=O)NCCN3CCOCC3)CC(=O)N(C(C)C)[C@@H]2c2ccc(CO)cc2I)cc1 0.289
COc1ccc([Si](C)(C)[C@H]2[C@H](CC(=O)N(CCO)Cc3ccccc3)O[C@@]3(C(=O)N(c4ccccc4)c4ccccc43)[C@@H]2C)cc1 0.308
CN1C(=O)C2C=CC(C(O)c3ccc(I)cc3)N(N(c3ccccc3)c3ccccc3)C2C1=O (centres undefined) 0.263
C=CCC(OC(C)=O)[C@@H]1[C@@H](N(Cc2ccc(-c3ccccc3)cc2)C(=O)Cc2ccc(OC)cc2)c2cc(OCCCO)ccc2N1C(=O)Cc1ccc(OC)cc1 (some centres undefined) 0.445
Cc1ccc(S[C@]2(C(=O)NC(C)C)CC(=O)N(Cc3ccccc3)[C@@H]2c2ccc(CO)cc2)cc1 0.339
C=CCNC(=O)[C@H]1[C@@H]2C(=O)O[C@@H](c3ccccc3)[C@@H](c3ccccc3)N2[C@@H](c2ccc(OCCO)cc2)[C@]12C(=O)N(C(=O)OCCOC)c1ccc(C#CCC(C(=O)OC)C(=O)OC)cc12 0.245
CCCCCN1CC=CC23O[C@@H]4/C=C\CCCOC(=O)C4[C@H]2C(=O)N(CCO)[C@@H]3C1=O (some centres undefined) 0.0463
CN1C2C=C(c3ccc(CO)cc3)C(C3C(=O)N(C(N)=O)C(=O)C32)C1C1CC1 (centres undefined) -0.378
Cc1ccc(S(=O)(=O)N2[C@@H](c3ccccc3)C(C(=O)O)=C[C@H]2C(C)(C)C)cc1 0.882
C=C(C(=O)CC[C@@H](OC(=O)c1ccccc1-c1ccccc1C(=O)O)c1ccc(CO)o1)C(C)C 0.0692
COC(=O)[C@@]1(Cc2ccc(F)cc2)[C@@H]2C(=CC(=O)[C@H]2CC(=O)C(=O)N2CCCC2)CN1C(=O)c1ccccc1 -0.131
